Bioassay records (PubChem BioAssay)
Most compounds without a hit are left out; they make up all but 3.3% or so of the library.
AmpC inh no detg – inhibitors of E. coli AmpC beta-lactamase without detergent | P00811 | AmpC nitrocefin hydrolysis, absorbance 480 nm, 0.0001% Triton | Potency, µM (doses to about 57.1 µM), for inactives: at the top dose activity change, negative = inhibition, usual class: inhibitors | 0.52% of 330,000 active | AID 485341;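 also: plate controls were no compound for no effect and no enzyme for full effect; nearly all actives have a fitted effect of over 20% in size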
Target sequence (P00811 whole entry, looked up): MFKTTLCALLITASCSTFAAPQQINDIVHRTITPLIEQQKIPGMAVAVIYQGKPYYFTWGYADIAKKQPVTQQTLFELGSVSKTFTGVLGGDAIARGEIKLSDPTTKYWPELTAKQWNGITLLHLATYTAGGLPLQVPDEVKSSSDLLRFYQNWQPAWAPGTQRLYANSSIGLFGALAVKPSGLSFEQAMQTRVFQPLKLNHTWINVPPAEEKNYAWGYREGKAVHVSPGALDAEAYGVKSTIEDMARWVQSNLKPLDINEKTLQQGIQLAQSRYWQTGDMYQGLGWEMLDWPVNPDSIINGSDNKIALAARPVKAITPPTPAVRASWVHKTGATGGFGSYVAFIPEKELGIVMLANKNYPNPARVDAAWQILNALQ
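20 mM phosphate pH 7.0 + 0.01% (detergent screen) or 0.0001% Triton X-100; 5.3 nM AmpC reagent; cpd preinc 15 min RT; nitrocefin (800 uM stock) to start; A480 q20 s × 4 min; Activity was normalised to no-enzyme and no-compound control wells.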
AmpC inh detg – blocks E. coli AmpC beta-lactamase in detergent assay | P00811 | AmpC hydrolysis of nitrocefin, absorbance 480 nm, 0.01% Triton | Potency, µM (doses to about 114 µM), for the others: at the highest dose activity change, negative = inhibition, actives largely listed as inhibitors | 0.041% of 370,000 active | AID 485294;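 also: 0% = no-compound wells and -100% = no-enzyme wells; nearly all actives have a fitted effect of over 25% in size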
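20 mM phosphate pH 7.0 + 0.01% (detergent screen) or 0.0001% Triton X-100; 5.3 nM AmpC reagent; cpd preinc 15 min RT; nitrocefin (800 uM stock) to start; A480 q20 s × 4 min; Activity was normalised to no-enzyme and no-compound control wells.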
Sm TGR inh – blocks Schistosoma mansoni thioredoxin glutathione reductase. Q962Y6. purified TGR, DTNB reduction, TNB absorbance 405 nm. Potency, µM (top dose mostly 114 µM), for the others: at the highest dose activity change, negative = inhibition, most hits filed as inhibitors. 3% of 360,000 active. AID 485364; also: nearly all actives have a fitted effect of over 60% in size
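Kinetic colorimetric format: TGR-catalysed, NADPH-driven DTNB reduction monitored via TNB absorbance. Enzyme dispensed at 20 nM; compound exposure 15 min at room temperature before reaction start.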
Starred values were filed as active, the others as inactive. Calls follow the shape of the dose curve; as a rule, active = well fitted curve in the direction sought with a large enough effect; inconclusive = small, poorly fitted or top-dose-only effect, or another doubt; inactive = no such curve, though single readings can be large; an effect the other way counts as inactive or inconclusive. Unless noted, % is scaled to controls: 0 for no effect and ±100 for the full control effect; potency is read from the fitted curve at half-maximal effect.

What do the screens show for `CC(=O)Nc1ccc(NC(=O)CCS(=O)(=O)c2ccc3c(c2)oc(=O)n3C)cc1`?
AmpC inh no detg: -16%; AmpC inh detg: -1%; Sm TGR inh: inconclusive

Results for CC1CCc2c(sc3nnn(Cc4cccc(C(=O)OC(C)C)c4)c(=O)c23)C1 (configuration not stated) ?
AmpC inh detg: -4%; Sm TGR inh: 1%

Results for CC1=CC(C#N)(C#N)C(C#N)(C#N)C(c2ccccc2)N1 (configuration not stated) ?
AmpC inh no detg: -25%; AmpC inh detg: inconclusive; Sm TGR inh: 22µM*

How did CCOC(=O)[C@]1(C#N)[C@@H]2C=CC(C(C)=O)=CN2[C@@H](C(N)=O)[C@@H]1c1ccsc1 do in these assays?
AmpC inh no detg: 7%; AmpC inh detg: 8%; Sm TGR inh: 40µM*

What do the screens show for `Cc1cccc(NC(=O)C(=O)NCCc2sc(-c3ccccc3)nc2C)c1C`?
AmpC inh detg: 7%; Sm TGR inh: 9%

Results for CCOc1ccc(N2C(=O)CC(N)C2=O)cc1 (configuration not stated) ?
AmpC inh no detg: -1%; AmpC inh detg: -4%; Sm TGR inh: 3.5µM*

What do the screens show for `CCc1ccc(NC(=O)N2CCN(c3nnc(C)c4c(C)n(-c5ccc(Cl)cc5)nc34)CC2)cc1`?
AmpC inh detg: -4%; Sm TGR inh: -6%

What do the screens show for `CC(Oc1ccccc1)C(=O)Nc1ccc(OCc2cc(=O)n3ccsc3n2)cc1` (configuration not stated)?
AmpC inh detg: 1%; Sm TGR inh: -15%

How did CCOC(=O)c1c(/N=C/N(C)C)sc(/C=N/Nc2ccccc2)c1-c1ccccc1 do in these assays?
AmpC inh no detg: 16µM*; AmpC inh detg: -11%; Sm TGR inh: -6%

Results for Cc1ccc(S(=O)(=O)CCC(=O)OCC(=O)NC(=O)c2ccccc2)cc1 ?
AmpC inh no detg: -21%; AmpC inh detg: -13%; Sm TGR inh: -1%

How did CCc1ccc(C(=O)CN2C(=O)NC(C)(c3ccc(C)cc3)C2=O)cc1 (configuration not stated) do in these assays?
AmpC inh no detg: -18%; AmpC inh detg: inconclusive; Sm TGR inh: -15%

How did COc1cccc(N2CC(C(=O)Nc3nnc(SCC(=O)NC4CCCC4)s3)CC2=O)c1 (configuration not stated) do in these assays?
AmpC inh no detg: -9%; AmpC inh detg: 4%; Sm TGR inh: -17%

How did Cc1oc2c(c(C)cc3oc(=O)c(CC(=O)NCCc4ccccc4)c(C)c32)c1C do in these assays?
AmpC inh detg: 0%; Sm TGR inh: -4%

How did O=C1c2ccccc2NC(c2cccc(O)c2)N1Cc1ccco1 (configuration not stated) do in these assays?
AmpC inh no detg: -30%; AmpC inh detg: 12%; Sm TGR inh: 32µM*

Results for COC1(OC)N=C(N)C2(C#N)C(c3ccccc3)NC(C)=CC12C#N (configuration not stated) ?
AmpC inh no detg: -21%; AmpC inh detg: 4%; Sm TGR inh: -2%

What do the screens show for `CCOc1ccc(-c2nnc(SCC(=O)NCc3ccc(Cl)cc3)o2)cc1`?
AmpC inh detg: -5%; Sm TGR inh: 14µM*

How did O=C(O)CNC(=O)CCCn1nnc2ccccc2c1=O do in these assays?
AmpC inh no detg: -5%; AmpC inh detg: 4%; Sm TGR inh: 5%

What do the screens show for `COC(=O)C(O)(c1ccc(NC(=O)Oc2ccccc2)cc1)C(F)(F)F` (configuration not stated)?
AmpC inh no detg: -16%; AmpC inh detg: -14%; Sm TGR inh: -8%

Results for Cc1cccc(-c2noc(-c3cccnc3NCc3ccco3)n2)c1 ?
AmpC inh detg: -4%; Sm TGR inh: -4%

Results for O=C(/C=C/c1ccccc1[N+](=O)[O-])N1CCCCC1 ?
AmpC inh no detg: -21%; AmpC inh detg: -5%; Sm TGR inh: -7%

How did Cc1ccc(Cl)cc1-n1ncc2c(N3CCN(Cc4ccccc4)CC3)ncnc21 do in these assays?
AmpC inh detg: -6%; Sm TGR inh: -1%

Results for CCS(=O)(=O)N1CCC(C(=O)NCc2ccco2)CC1 ?
AmpC inh no detg: -9%; AmpC inh detg: 3%; Sm TGR inh: 0%

Results for CC(=O)Nc1cccc(NC(=O)c2c(-c3ccccc3)c(-c3ccccc3)nn(C)c2=O)c1 ?
AmpC inh detg: 6%; Sm TGR inh: -3%

What do the screens show for `Oc1ccc2ccccc2c1CN1CC=C(c2ccccc2)CC1`?
AmpC inh no detg: -21%; AmpC inh detg: 0%; Sm TGR inh: 22µM*

What do the screens show for `COc1ccc(NC(=O)Cn2c(=O)n(-c3ccc(OC)cc3)c(=O)c3ccc(C(=O)NCc4ccc(C)cc4)cc32)cc1`?
AmpC inh detg: 7%; Sm TGR inh: -3%

Results for COc1ccc(C2C(C(=O)c3sc(C)nc3C)=C(O)C(=O)N2CCN(C)C)cc1OC (configuration not stated) ?
AmpC inh no detg: -20%; AmpC inh detg: -12%; Sm TGR inh: -31%

What do the screens show for `CCOC(=O)N[C@H](Cc1c[nH]c2ccccc12)C(=O)Nc1cccc(Cl)c1`?
AmpC inh detg: 5%; Sm TGR inh: 1%

What do the screens show for `CCOc1ccccc1NC(=O)N(C)CCc1c(C)nn(CC)c1C`?
AmpC inh detg: -5%; Sm TGR inh: -7%

What do the screens show for `Cc1ccc(N2C(=O)[C@@H]3[C@H](C2=O)[C@H]2C=CC=NN2[C@@H]3C(=O)Nc2ccccc2)cc1`?
AmpC inh no detg: 16%; AmpC inh detg: 1%; Sm TGR inh: inconclusive

What do the screens show for `COC(=O)C1=C(c2ccc(C(C)=O)cc2)C[C@@H]2CC[C@H]1N2C(=O)NCC1CC1`?
AmpC inh no detg: -5%; AmpC inh detg: 0%; Sm TGR inh: 22µM*

How did COc1ccc(OC)c(NC(=O)c2nc(S(=O)(=O)Cc3ccccc3)ncc2Cl)c1 do in these assays?
AmpC inh no detg: 68%; AmpC inh detg: inconclusive; Sm TGR inh: 3.2µM*

What do the screens show for `CCOC(=O)C1CCCN(C2CC(=O)N(c3cccc(C)c3)C2=O)C1` (configuration not stated)?
AmpC inh no detg: -7%; AmpC inh detg: inconclusive; Sm TGR inh: 25µM*

Results for CN1CCCC(C(=O)c2ccc(Cl)cc2)C1 (configuration not stated) ?
AmpC inh no detg: -35%; AmpC inh detg: -6%; Sm TGR inh: 35µM*

Results for CCCSCCCNC(=O)CN1C(=O)CCn2nc(-c3cn(C)c4ccccc34)cc21 ?
AmpC inh detg: 20%; Sm TGR inh: 3%

How did O=C(C1=C(O)C(=O)N(CCN2CCOCC2)C1c1ccccn1)c1cccs1 (configuration not stated) do in these assays?
AmpC inh no detg: -11%; AmpC inh detg: inconclusive; Sm TGR inh: 20µM*

Results for COc1ccc(N2CN=C3SCC(=O)N3C2)cc1 ?
AmpC inh no detg: -14%; AmpC inh detg: 2%; Sm TGR inh: -32%

What do the screens show for `CCCCCCCCCc1nc2sc3c(c2c(=O)n1NC(=O)c1ccc([N+](=O)[O-])cc1)CC(C)(C)OC3`?
AmpC inh no detg: -29%; AmpC inh detg: -2%; Sm TGR inh: 4%

Results for O=P(Oc1ccccc1)(Oc1ccccc1)C(O)c1ccc(Cl)cc1 (configuration not stated) ?
AmpC inh no detg: -25%; AmpC inh detg: inconclusive; Sm TGR inh: 0%
